Measurements as given in PubChem BioAssay (Tox21).
Where “and” joins values, the source holds several entries; their conditions need not be identical. Identical values can stand only once. Results filed as inconclusive are left out. Entries that show only a call come without a potency. The source holds several records for some structures; these can differ, active in one and inactive in another. Calls of active or inactive are those of the source. Calls follow the shape of the dose curve; as a rule, active = well fitted curve in the direction sought with a large enough effect in the repeat runs; inconclusive = weak or mixed curves; inactive = no such curve, though single readings can be large; an effect the other way counts as inactive or inconclusive.

Experiments:
[1] = Caspase-3/7 induction in CHO-K1 cells by small molecules, qHTS assay (AID 1346980); also: nearly all actives have a fitted effect of over 15% in size
Summary of the method: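 Wild-type CHO-K1 cells exposed to compounds for 17hr at 37 C, 5% CO2. Caspase-3/7 activity then measured by Caspase-Glo 3/7 luminescence after 30min at room temperature.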

[2] = Caspase-3/7 induction in HepG2 cells by small molecules, qHTS cell viability counter screen (AID 1346981); also: nearly all actives have a fitted effect of over 30% in size; also: potency is read from the fitted curve at half-maximal effect
Summary of the method: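 Fluorescence read-out of live-cell protease activity (CellTiter-Fluor) after 1 hr with reagent. This was measured in the same wells as the caspase-3/7 luminescence, on HepG2 cells exposed to DMSO-dissolved compounds for 16 hr at 37 C.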

[3] = biological target: Nuclear receptor subfamily 1 group I member 2 (Homo sapiens) (UniProt O75469); assay: Human pregnane X receptor (PXR) small molecule agonists, qHTS assay (AID 1346982); also: nearly all actives have a fitted effect of over 35% in size; also: potency is read from the fitted curve at half-maximal effect
Summary of the method: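 HepG2 PXR-Luc reporter line, 5% charcoal-stripped FBS; 5 hr pre-incubation, compound (DMSO) 24 hr at 37 C/5% CO2; ONE-Glo 30 min RT; luminescence read-out.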

[4] = biological target: Cytochrome P450 2C19 (Homo sapiens) (UniProt P33261); assay: Cytochrome P450 Family 2 Subfamily C Member 19 (CYP2C19) small molecule antagonists: luciferase reporter qHTS assay (AID 1671197); also: nearly all actives have a fitted effect of over 65% in size; also: potency is read from the fitted curve at half-maximal effect
Summary of the method: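 P450-Glo CYP2C19 screening system; proluciferin substrate; DMSO compound stocks; 10 min RT preincubation; NADPH regeneration, 1 h at 37C; luciferin detection reagent, 20 min RT; luminescence as RLU.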

[5] = biological target: Cytochrome P450 2C9 (Homo sapiens) (UniProt P11712); assay: Cytochrome P450 Family 2 Subfamily C Member 9 (CYP2C9) small molecule antagonists: luciferase reporter qHTS assay (AID 1671198); also: nearly all actives have a fitted effect of over 50% in size; also: potency is read from the fitted curve at half-maximal effect
Summary of the method: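 P450-Glo proluciferin substrate with CYP2C9 enzyme; 10 min RT preincubation, then NADPH regeneration 1 h at 37C; luciferin detection reagent 20 min RT, luminescence in relative luminescence units.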

[6] = biological target: Cytochrome P450 1A2 (Homo sapiens) (UniProt P05177); assay: Cytochrome P450 Family 1 Subfamily A Member 2 (CYP1A2) small molecule antagonists: luciferase reporter qHTS assay (AID 1671199); also: nearly all actives have a fitted effect of over 50% in size; also: potency is read from the fitted curve at half-maximal effect
Summary of the method: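 Luminescence readout (relative luminescence units) after luciferin detection reagent, 20 min RT. Preceded by 1 h room-temperature CYP1A2 reaction with NADPH regeneration solution following 10 min compound preincubation with enzyme and proluciferin substrate. Furafylline positive control.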

[7] = biological target: Voltage-gated inwardly rectifying potassium channel KCNH2 (Homo sapiens) (UniProt Q12809); assay: Human Ether-a-go-go-Related Gene (hERG) channel small molecule antagonists: fluorescence cell-based qHTS assay (AID 1671200);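 also: hERG-expressing U2OS cells given a thallium stimulus after FluxOR II dye loading; series mostly up to about 77 µM; nearly all actives have a fitted effect of over 50% in size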
Summary of the method: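 Cell line hERG-U2OS; dye FluxOR II, 1 h RT dark; Tl+ stimulus; ex 480/em 540 nm, read each second for 2 min.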

[8] = biological target: Cytochrome P450 3A4 (Homo sapiens) (UniProt P08684); assay: Cytochrome P450 Family 3 Subfamily A Member 4 (CYP3A4) small molecule antagonists: luciferase reporter qHTS assay (AID 1671201); also: nearly all actives have a fitted effect of over 50% in size; also: potency is read from the fitted curve at half-maximal effect
Summary of the method: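 Room-temperature assay throughout: 10 min compound–enzyme/substrate preincubation, 1 h reaction after NADPH regeneration solution, 20 min detection. Luciferin formed from proluciferin substrate is quantified by luminescence.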

[9] = biological target: Cytochrome P450 2D6 (Homo sapiens) (UniProt P10635); assay: Cytochrome P450 Family 2 Subfamily D Member 6 (CYP2D6) small molecule antagonists: luciferase reporter qHTS assay (AID 1671196); also: nearly all actives have a fitted effect of over 50% in size; also: potency is read from the fitted curve at half-maximal effect
Summary of the method: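 Luminogenic proluciferin substrate, CYP2D6 enzyme; 10 min RT preincubation with compound, NADPH regeneration system added, 1 h RT. Stop/detection reagent, 20 min RT, luminescence read (RLU). Signal proportional to CYP activity.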

[10] = biological target: Nuclear receptor subfamily 1 group I member 2 (Rattus norvegicus) (UniProt Q9R1A7); assay: Rat pregnane X receptor (rPXR) activation by small molecules, qHTS assay (AID 1346983); settings: rPXR luciferase reporter cells, One-Glo luminescence, 24 h; max activation: stronger effect = higher value; also: nearly all actives have a fitted effect of over 20% in size
Summary of the method: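 Cell-based rPXR activation assay: rPXR cells, 2,000 per well, rested 5hr at 37 C, then exposed to compounds in DMSO for 24 hr at 37 C. Luciferase activity read by One-Glo luminescence after 30 min at room temperature.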

[11] = biological target: Nuclear receptor subfamily 1 group I member 2 (Homo sapiens) (UniProt O75469); assay: CYP3A4 induction through human pregnane X receptor (PXR) by small molecules, qHTS assay (AID 1346984); also: nearly all actives have a fitted effect of over 40% in size
Summary of the method: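 HepG2-derived DPX-2 line carrying PXR plus a CYP3A4-promoter luciferase reporter; cells plated 5 hr, compound-exposed 24 hr at 37C. CYP3A4 activity probed with 3uM (final) Luciferin-IPA for 3hr, then luciferase read after One-Glo.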

[12] = biological target: Nuclear receptor subfamily 1 group I member 2 (Homo sapiens) (UniProt O75469); assay: Human pregnane X receptor (PXR) activation by small molecules, qHTS assay (AID 1346985); also: nearly all actives have a fitted effect of over 40% in size
Summary of the method: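 DPX-2 cells (HepG2 co-transfected with a PXR response element and a CYP3A4-promoter luciferase construct) were seeded at 2,000 per well, rested 5 hr at 37C, then exposed to DMSO-dissolved compounds for 24 hr. Activation was read as luciferase luminescence.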

Chain of Cytochrome P450 2C19 (Homo sapiens) (P33261 whole entry, looked up): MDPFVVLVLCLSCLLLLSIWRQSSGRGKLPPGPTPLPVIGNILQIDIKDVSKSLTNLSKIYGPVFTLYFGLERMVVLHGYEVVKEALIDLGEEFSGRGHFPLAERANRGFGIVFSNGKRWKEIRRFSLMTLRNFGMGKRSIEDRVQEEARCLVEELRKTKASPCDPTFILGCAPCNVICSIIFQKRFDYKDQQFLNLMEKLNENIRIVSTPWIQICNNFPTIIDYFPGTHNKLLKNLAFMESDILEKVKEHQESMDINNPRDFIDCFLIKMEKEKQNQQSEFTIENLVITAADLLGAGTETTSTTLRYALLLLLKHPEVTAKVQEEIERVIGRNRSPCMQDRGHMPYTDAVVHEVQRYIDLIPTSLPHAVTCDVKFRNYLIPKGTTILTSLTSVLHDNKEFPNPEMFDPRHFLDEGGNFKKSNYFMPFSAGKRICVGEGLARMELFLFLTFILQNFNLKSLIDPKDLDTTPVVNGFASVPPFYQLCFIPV
Chain of Cytochrome P450 2D6 (Homo sapiens) (P10635 whole entry, looked up): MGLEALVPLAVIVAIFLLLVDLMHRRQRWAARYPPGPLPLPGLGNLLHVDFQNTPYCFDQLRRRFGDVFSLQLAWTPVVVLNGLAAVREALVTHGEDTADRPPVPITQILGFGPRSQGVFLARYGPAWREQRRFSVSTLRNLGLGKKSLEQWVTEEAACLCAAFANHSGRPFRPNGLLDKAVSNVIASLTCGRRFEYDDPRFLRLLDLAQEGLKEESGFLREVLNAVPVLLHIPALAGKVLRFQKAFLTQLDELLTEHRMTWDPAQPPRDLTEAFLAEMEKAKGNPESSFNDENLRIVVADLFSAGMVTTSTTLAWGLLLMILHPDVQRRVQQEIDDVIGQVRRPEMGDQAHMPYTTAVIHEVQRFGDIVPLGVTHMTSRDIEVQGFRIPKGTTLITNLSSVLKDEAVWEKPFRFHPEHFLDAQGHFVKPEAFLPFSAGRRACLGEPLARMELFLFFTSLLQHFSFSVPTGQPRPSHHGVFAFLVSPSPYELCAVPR
Chain of Nuclear receptor subfamily 1 group I member 2 (Homo sapiens) (O75469 whole entry, looked up): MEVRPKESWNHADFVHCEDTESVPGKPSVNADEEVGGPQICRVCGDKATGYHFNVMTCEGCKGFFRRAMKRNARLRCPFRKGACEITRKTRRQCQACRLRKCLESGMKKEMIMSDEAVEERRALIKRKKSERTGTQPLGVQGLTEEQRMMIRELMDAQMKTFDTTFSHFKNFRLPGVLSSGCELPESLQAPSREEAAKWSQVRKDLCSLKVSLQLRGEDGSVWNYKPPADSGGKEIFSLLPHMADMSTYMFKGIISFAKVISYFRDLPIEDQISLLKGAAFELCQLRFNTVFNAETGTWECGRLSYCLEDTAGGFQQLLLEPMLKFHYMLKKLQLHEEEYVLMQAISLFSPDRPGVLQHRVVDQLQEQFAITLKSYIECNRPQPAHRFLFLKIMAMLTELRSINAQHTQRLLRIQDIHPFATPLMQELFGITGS
Chain of Voltage-gated inwardly rectifying potassium channel KCNH2 (Homo sapiens) (Q12809 whole entry, looked up): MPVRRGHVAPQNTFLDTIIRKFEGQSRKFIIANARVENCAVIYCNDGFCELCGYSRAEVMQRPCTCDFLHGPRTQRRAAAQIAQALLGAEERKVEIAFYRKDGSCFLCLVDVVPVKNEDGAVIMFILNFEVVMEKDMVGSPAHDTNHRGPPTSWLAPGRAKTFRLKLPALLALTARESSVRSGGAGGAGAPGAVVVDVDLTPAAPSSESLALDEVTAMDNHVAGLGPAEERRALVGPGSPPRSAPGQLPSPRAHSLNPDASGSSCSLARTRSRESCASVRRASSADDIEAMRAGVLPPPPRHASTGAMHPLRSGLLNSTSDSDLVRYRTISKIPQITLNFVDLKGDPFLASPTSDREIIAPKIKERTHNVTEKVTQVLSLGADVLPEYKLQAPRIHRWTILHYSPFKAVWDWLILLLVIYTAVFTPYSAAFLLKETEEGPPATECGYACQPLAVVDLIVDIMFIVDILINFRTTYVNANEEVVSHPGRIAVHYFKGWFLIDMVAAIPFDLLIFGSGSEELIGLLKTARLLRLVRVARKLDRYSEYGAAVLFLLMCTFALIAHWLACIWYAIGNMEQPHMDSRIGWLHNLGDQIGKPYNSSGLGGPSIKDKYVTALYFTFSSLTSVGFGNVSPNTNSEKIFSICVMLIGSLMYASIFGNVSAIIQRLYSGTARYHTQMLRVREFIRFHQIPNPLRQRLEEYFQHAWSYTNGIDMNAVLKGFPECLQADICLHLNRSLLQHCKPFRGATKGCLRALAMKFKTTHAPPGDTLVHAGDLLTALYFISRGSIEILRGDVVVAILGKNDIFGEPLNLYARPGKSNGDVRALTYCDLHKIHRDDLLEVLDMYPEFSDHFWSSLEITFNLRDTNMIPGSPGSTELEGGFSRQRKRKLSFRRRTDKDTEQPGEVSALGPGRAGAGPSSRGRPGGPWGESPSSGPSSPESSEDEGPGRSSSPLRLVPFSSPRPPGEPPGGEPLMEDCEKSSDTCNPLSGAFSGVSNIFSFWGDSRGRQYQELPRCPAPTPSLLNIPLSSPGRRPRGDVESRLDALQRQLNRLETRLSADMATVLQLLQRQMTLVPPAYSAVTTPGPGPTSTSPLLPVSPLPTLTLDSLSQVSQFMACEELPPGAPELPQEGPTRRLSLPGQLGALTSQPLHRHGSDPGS
Chain of Cytochrome P450 3A4 (Homo sapiens) (P08684 whole entry, looked up): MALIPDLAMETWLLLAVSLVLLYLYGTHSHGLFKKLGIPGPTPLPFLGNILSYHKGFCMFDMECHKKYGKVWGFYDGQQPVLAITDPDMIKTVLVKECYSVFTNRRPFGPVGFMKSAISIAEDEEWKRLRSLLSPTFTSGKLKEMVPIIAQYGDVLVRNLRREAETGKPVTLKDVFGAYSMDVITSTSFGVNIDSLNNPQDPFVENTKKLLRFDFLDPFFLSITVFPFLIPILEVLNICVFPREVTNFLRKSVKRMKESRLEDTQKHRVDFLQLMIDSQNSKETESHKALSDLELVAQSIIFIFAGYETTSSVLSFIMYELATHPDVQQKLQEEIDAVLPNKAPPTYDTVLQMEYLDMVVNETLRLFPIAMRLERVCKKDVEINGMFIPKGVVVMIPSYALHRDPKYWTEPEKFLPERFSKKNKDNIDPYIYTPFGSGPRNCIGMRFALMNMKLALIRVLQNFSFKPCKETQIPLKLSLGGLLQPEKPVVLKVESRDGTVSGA
Chain of Cytochrome P450 1A2 (Homo sapiens) (P05177 whole entry, looked up): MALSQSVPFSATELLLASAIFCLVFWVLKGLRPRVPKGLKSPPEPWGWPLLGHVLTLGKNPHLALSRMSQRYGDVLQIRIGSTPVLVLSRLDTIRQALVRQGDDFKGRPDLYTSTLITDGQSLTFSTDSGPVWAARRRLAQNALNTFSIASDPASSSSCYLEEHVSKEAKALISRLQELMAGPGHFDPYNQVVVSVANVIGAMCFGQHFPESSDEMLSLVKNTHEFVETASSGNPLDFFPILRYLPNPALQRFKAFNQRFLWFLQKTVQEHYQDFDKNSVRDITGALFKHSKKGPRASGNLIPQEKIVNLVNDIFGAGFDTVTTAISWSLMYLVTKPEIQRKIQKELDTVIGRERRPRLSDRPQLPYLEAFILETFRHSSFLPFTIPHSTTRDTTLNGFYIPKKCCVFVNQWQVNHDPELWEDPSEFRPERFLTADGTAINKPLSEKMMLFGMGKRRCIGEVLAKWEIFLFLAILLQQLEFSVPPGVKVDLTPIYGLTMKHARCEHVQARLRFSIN
Chain of Nuclear receptor subfamily 1 group I member 2 (Rattus norvegicus) (Q9R1A7 whole entry, looked up): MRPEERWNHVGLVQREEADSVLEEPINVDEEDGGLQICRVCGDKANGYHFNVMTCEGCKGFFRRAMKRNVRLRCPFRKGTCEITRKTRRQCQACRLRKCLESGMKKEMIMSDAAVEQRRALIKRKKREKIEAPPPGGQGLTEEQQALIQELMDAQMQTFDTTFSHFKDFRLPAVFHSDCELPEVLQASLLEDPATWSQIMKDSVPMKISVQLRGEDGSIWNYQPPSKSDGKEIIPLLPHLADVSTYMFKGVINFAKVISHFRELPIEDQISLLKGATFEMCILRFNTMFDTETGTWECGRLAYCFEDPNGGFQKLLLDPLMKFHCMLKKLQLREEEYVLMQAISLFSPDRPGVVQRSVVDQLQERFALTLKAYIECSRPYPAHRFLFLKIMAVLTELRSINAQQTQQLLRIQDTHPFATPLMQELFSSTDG
Chain of Cytochrome P450 2C9 (Homo sapiens) (P11712 whole entry, looked up): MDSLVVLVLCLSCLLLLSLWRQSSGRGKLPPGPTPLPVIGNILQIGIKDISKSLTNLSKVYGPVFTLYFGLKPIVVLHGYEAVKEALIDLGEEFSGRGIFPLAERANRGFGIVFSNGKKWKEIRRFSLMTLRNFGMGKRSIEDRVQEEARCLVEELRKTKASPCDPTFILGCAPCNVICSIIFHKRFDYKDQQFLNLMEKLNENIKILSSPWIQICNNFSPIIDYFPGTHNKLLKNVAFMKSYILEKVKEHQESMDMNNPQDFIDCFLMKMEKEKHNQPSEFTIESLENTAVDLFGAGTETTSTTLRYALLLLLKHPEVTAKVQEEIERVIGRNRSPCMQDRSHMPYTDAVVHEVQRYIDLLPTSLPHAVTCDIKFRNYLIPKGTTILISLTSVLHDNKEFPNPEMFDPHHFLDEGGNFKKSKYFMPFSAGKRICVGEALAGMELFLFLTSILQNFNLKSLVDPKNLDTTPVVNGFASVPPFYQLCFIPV

Structure (SMILES)	outcome [1]	Potency [2]	Potency [3]	Potency [4]	Potency [5]	Potency [6]	outcome [7]	Potency [8]	Potency [9]	max activation [10]	outcome [11]	Potency [12]
COc1ccc(Nc2ccccc2)c(C)c1	inactive	inactive	inactive and 54.5 µM (active)	inactive and 3.17 µM (active)	inactive	inactive and 11.2 µM (active)	inactive	inactive	–	–	–	–
C/C=C1/CC2C=CC1C2 (stereo not drawn)	inactive	inactive	inactive and 54.5 µM (active)	inactive	inactive and 39.9 µM (active)	inactive	inactive	inactive and 31.7 µM (active)	–	–	–	–
CCCCCC/C(C=O)=C\c1ccccc1	inactive	inactive	inactive	40.4 µM (active) and 20 µM (active)	35.6 µM (active)	22.7 µM (active) and 8.94 µM (active)	inactive	inactive	–	–	–	–
CCCCCCCCCCCCOCCO	inactive	inactive	61.1 µM (active) and inactive	–	39.9 µM (active)	31.7 µM (active) and 34.7 µM (active)	inactive	inactive	inactive	–	–	–
O=C=NCCCCCCN=C=O	inactive	inactive	47.5 µM (active) and inactive	69.4 µM (active) and inactive	–	inactive	inactive	inactive	–	–	–	–
CCc1cccc(C)c1N	inactive	inactive	59.2 µM (active) and inactive	–	inactive	39.9 µM (active)	inactive	inactive	–	–	–	–
Fc1ccc(Br)cc1	inactive	inactive	inactive	–	inactive	40.3 µM (active) and inactive	inactive	inactive	–	–	–	–
O=C1CCC(N2C(=O)c3ccccc3C2=O)C(=O)N1 (stereo not drawn)	inactive	inactive	inactive	inactive	inactive	inactive	inactive	inactive	–	–	–	–
CCCCCC(N)=O	inactive	–	inactive	–	inactive	inactive	inactive	inactive	inactive	-0.768% (inactive)	inactive	inactive
Nc1cc([N+](=O)[O-])ccc1O	inactive	48.6 µM (active) and 68.2 µM (active)	inactive	39.9 µM (active) and inactive	31.7 µM (active) and 39.7 µM (active)	39.9 µM (active)	inactive	inactive	–	–	–	–
C=C(C)C(=O)Nc1ccc(Cl)c(Cl)c1	inactive	–	61.8 µM (active) and 54.3 µM (active)	–	36 µM (active) and 63 µM (active)	2.86 µM (active) and 5 µM (active)	inactive	inactive	inactive	–	–	–
CCCCN(CCCC)CCCC	inactive	–	inactive	–	89.4 µM (active)	35.5 µM (active) and inactive	inactive	inactive	inactive	–	–	–
O=C(CC(C(=O)OC1CCCCC1)S(=O)(=O)O)OC1CCCCC1 (stereo not drawn)	inactive	–	26.9 µM (active)	inactive	40.1 µM (active) and 35.1 µM (active)	inactive	inactive	inactive	inactive	–	–	–
OCCOCCOCCO	inactive	–	63.4 µM (active) and inactive	–	inactive	inactive	inactive	inactive	–	-2.18% (inactive)	inactive	inactive
C[C@H]1C[C@H]2[C@@H]3CCC4=CC(=O)C=C[C@]4(C)[C@@]3(F)[C@@H](O)C[C@]2(C)[C@@]1(O)C(=O)CO	inactive	–	–	–	–	22.4 µM (active) and inactive	inactive	–	–	–	–	–
O=C(Oc1ccccc1)c1ccccc1	inactive	–	inactive	–	inactive	31.7 µM (active)	inactive	inactive	inactive	–	–	–
CC(C)CC(=O)CC(C)C	inactive	–	inactive	inactive	inactive	inactive	inactive	22.7 µM (active) and inactive	inactive	–	–	–
Cc1ccc2oc(=O)ccc2c1	inactive	–	31.5 µM (active) and inactive	inactive and 35.6 µM (active)	inactive	32.6 µM (active) and 31.7 µM (active)	inactive	inactive	inactive	–	–	–
O=S1(=O)CC=CC1	inactive	–	52.6 µM (active) and inactive	–	inactive	inactive	inactive	inactive	–	–	–	–
CC1=CC(=O)NS(=O)(=O)O1	inactive	–	–	–	–	–	inactive	–	–	-3.96% (inactive)	–	–
C=C(C)C(=O)OCCOCCOCCOC(=O)C(=C)C	inactive	–	inactive	22.5 µM (active) and 31.7 µM (active)	40 µM (active)	40 µM (active) and 28.3 µM (active)	inactive	inactive	20 µM (active) and inactive	–	–	–
COc1ccc(NC(C)=O)cc1N	inactive	–	–	39.8 µM (active) and 39.9 µM (active)	–	17.8 µM (active) and 25.2 µM (active)	inactive	inactive	–	–	–	–
CCCCCCCCCCCCc1ccccc1	inactive	–	inactive	–	inactive	inactive	–	inactive	inactive	–	–	–
ON=C1CCCCC1	inactive	–	inactive	32 µM (active) and inactive	inactive	32 µM (active) and inactive	inactive	inactive	inactive	–	–	–
O=C(O)CCCC[C@@H]1SC[C@@H]2NC(=O)N[C@@H]21	inactive	–	inactive	–	inactive	inactive	inactive	inactive	–	–	–	–
